Compounds without any hit were thinned out: in the full panel of roughly 83,000, 20% have a hit.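 96-well plates, one dose, 48 hours. Percent growth reported; active if below 10.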 Unmarked numbers belong to inactive results. The source made the active and inactive calls.
tested on: MDA-MB-468 breast; assay: NCI-60 one-dose screen, 48 h (100 = growth as untreated, 0 = no growth, -100 = all killed); conditions: 10 µM unless noted

Row | Structure (SMILES) | growth
1 | C/C=C/C1OCC(CC)C(CCC)O1 (centres undefined) | 122%
2 | O=C(Nc1ccc(Br)cc1F)c1cc(F)ccc1O | -0.885% (active)
3 | CCCCCc1c(C)[nH]c(/C=C2\N=C(c3ccc[nH]3)C=C2CC)c1C | -92.1% (active)
4 | CCOC(=O)c1c(C)oc2ncnc(N3CCN(C(=S)Nc4ccccc4)CC3)c12 | 85.2%
5 | O=C(Cc1csc2nc(-c3ccc(Cl)cc3)cn12)N/N=C/c1ccccc1O | 56.7%
6 | O=C1/C(=C/C2=Cc3ccccc3OC2)SC(=S)N1c1ccc(F)cc1 | 112%
7 | COc1ccc(N2CCN(C3=C(Cl)C(=O)c4ncccc4C3=O)CC2)cc1 | -57.8% (active)
8 | Cn1/c(=N/NC(N)=S)ccc2ccccc21 | 24.9%
9 | COc1cnc2c(c1)C(=O)c1c-2n(CCCN2CCCC2)c(=O)c2cc(Cl)ccc12 | 50.4%
10 | Cc1cc(C)n(-c2nnc3n2N=C(c2ccc(-c4ccccc4)cc2)CS3)n1 | -5.89% (active)
11 | CCN1CCN(C(=O)[C@]23CCC(C)(C)C[C@H]2C2=CC[C@@H]4[C@@]5(C)Cc6c([nH]c7ccccc67)C(C)(C)[C@@H]5CC[C@@]4(C)[C@]2(C)CC3)CC1 | 84.7%
12 | NC(=O)NCCO | 102%
13 | COc1ccc2c(c1)[nH]c(=O)c1c3cccc(F)c3cn21 | 51.8%
14 | COc1cc(-c2nn(-c3ccc(NC(=O)c4cc(Cl)cc(Cl)c4)cc3)cc2-c2ccncc2)ccc1Cl | 89.2%
15 | COc1ccc(C(=O)C(C)Br)cc1OC (centres undefined) | 77.6%
16 | CC(=O)NC(C)(C)C(=O)N1CCC[C@H]1C(=O)NC(C)(C)C(=O)N[C@@H](C)C(=O)NC(C)(C)C(=O)NC(C)(C)C(=O)N[C@@H](CCC(N)=O)C(=O)NC(C)(C)C(=O)N[C@H](C(=O)NC(C)(C)C(=O)NCC(=O)N[C@@H](CC(C)C)C(=O)NC(C)(C)C(=O)N1CCC[C@H]1C(=O)N[C@H](C(=O)NC(C)(C)C(=O)NC(C)(C)C(=O)N[C@@H](CCC(N)=O)C(=O)N[C@@H](CCC(N)=O)C(=O)N[C@H](CO)Cc1ccccc1)C(C)C)C(C)C | -1.54% [4.25 µM] (active)
17 | CCN(c1ccc(Cl)cc1)c1nc(-c2ccc([N+](=O)[O-])cc2)cs1 | 83.8%
18 | O=c1[nH]c2c3ccncc3cc(-c3cccc(Cl)c3)c2c2cnccc12 | 42.1%
19 | c1ccc(-c2cn3c(ccc4ccccc43)n2)cc1 | 30.6%
20 | O=[N+]([O-])c1cc2c(ccc3occc32)o1 | -8.85% (active)

Row | Structure (SMILES) | growth
21 | Cc1c2ccccc2c(C)c2c1ccc1ccccc12 | 20.5%
22 | Cc1ccc(C)c(CN(C)C)c1O | 97.7%
23 | C=C1C(=O)O[C@H]2[C@H]1CC/C(COC(=O)c1c[nH]c3ccccc13)=C\CC[C@@]1(C)O[C@@H]21 | -68.5% (active)
24 | COc1ccc(NC(=O)c2ccc3c(c2)nc(-c2cc4ccccc4[nH]c2=O)n3-c2cc(C(C)(C)C)[nH]n2)cc1 | 95%
25 | COc1ccc(/C=C(/C(=O)n2cnnn2)c2cc(OC)c(OC)c(OC)c2)cc1 | 13.6%
26 | O=C(N/N=C(\CS(=O)(=O)c1ccccc1)c1cc2cc(Br)ccc2oc1=O)c1ccccc1 | 109%
27 | O=[N+]([O-])c1ccc(N/N=C/c2ccccc2O)nc1 | 10.3%
28 | CCOc1ccc(-n2nc(C(=O)Nc3cc(OC)c(OC)c(OC)c3)nc2-c2cc(OC)c(OC)c(OC)c2)cc1 | 82%
29 | COC(=O)C1(CC(C)=O)NC(=S)NC(=O)C1C#N (centres undefined) | 96%
30 | CC/C=C\C[C@H](O)C/C=C1/C(=O)C(Cl)=C[C@@H]1C/C=C\CCCC(=O)OC | -62.1% (active)
31 | O=C(c1ccccc1)C1CCC1 | 110%
32 | C=C1C(=O)O[C@H]2[C@H]1CC/C(COC(=O)c1ccc(Cl)nc1)=C\CC[C@@]1(C)O[C@@H]21 | -25.1% (active)
33 | COc1cc(C2c3cc(OC(C)=O)c(OC)cc3CC3C(=O)OCC32)ccc1OC(C)=O (centres undefined) | 96%
34 | CN1CCN(C(=S)S)CC1 | 119%
35 | COC(=O)[C@]12CC[C@@H](C)[C@H](C)[C@@H]1C1=CC[C@@H]3[C@@]4(C)C[C@@H](O)[C@H](O)[C@@](C)(CO)[C@@H]4[C@H](O)C[C@@]3(C)[C@]1(C)CC2 | -53% (active)
36 | Cc1ccc(C(=O)CSc2nnc(-c3ccc(-c4ccc(Cl)cc4)nc3C)o2)cc1 | 94.9%
37 | CN(C)c1ccc2c(c1)/C(=N/O)c1ccccc1-2 | 76.9%
38 | COc1ccc(C(=O)N2NC(=O)/C(=C/c3ccc(F)cc3)N=C2c2ccccc2)cc1 | 90.6%
39 | CN1C(=O)N(C)C2(c3ccccc3)N(CC(=O)Nc3ccccc3O)C(=O)NC12c1ccccc1 (centres undefined) | 104%

Source: PubChem BioAssay (NCI)
